# According to the supplement of paper PMC6411743:
# ± gives the standard deviation of the averaged measurements. Targets with the largest changes are over-represented here; the source holds about 5,400 in all.
# Experiments:
# Test in all cases: NP40-soluble protein abundance relative to vehicle (solubility fold change) (ratio); higher = more soluble protein in presence of GTP
# ARHGAP1 = target: T1, ARHGAP1 (UniProt Q07960)
# T1 sequence (whole entry): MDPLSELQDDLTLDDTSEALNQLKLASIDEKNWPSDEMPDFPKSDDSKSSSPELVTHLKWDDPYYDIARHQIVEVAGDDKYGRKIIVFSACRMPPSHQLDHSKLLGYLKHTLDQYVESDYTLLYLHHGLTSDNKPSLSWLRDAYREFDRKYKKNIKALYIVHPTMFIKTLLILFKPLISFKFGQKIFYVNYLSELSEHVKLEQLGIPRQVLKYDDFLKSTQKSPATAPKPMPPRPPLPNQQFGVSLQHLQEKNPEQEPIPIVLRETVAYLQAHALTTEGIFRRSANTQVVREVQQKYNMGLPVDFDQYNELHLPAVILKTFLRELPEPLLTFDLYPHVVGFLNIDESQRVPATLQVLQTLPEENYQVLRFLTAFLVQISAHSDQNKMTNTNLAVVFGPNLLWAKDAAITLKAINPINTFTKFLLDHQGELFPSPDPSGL
# Outline: (§1)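 Each value is a fold change relative to the detergent-processed vehicle, calculated per replicate from vsn-normalised intensities. Jurkat crude lysate received eight concentrations (0.1 to 10 mM) for 10 min at room temperature and 3 min at 37 °C, then was solubilised in 0.8% NP40 with benzonase (60 min, 4 °C). The ultracentrifuged supernatant was TMT-labelled and run by LC-MS/MS in three independent experiments.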
# [1] = target: T2, UniProt Q08170|A0A0D9SEM4
# T2 sequence (whole entry): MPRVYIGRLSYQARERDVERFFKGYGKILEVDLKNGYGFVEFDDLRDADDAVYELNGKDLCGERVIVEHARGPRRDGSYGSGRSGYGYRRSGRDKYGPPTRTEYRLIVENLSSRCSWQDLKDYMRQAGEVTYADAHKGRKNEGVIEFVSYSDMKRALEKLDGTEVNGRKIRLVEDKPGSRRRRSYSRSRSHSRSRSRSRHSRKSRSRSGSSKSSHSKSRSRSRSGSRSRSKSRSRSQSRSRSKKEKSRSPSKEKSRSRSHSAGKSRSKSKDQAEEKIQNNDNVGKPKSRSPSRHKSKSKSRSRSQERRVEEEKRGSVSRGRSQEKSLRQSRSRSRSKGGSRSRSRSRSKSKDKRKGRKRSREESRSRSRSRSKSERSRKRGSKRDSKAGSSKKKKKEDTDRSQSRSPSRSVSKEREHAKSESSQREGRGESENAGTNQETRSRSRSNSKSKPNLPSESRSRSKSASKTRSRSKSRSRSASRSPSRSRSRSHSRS
# Outline: as §1
# [2] = target: T3, UniProt Q4ADV7|Q4ADV7-3|Q4ADV7-2
# T3 sequence (whole entry): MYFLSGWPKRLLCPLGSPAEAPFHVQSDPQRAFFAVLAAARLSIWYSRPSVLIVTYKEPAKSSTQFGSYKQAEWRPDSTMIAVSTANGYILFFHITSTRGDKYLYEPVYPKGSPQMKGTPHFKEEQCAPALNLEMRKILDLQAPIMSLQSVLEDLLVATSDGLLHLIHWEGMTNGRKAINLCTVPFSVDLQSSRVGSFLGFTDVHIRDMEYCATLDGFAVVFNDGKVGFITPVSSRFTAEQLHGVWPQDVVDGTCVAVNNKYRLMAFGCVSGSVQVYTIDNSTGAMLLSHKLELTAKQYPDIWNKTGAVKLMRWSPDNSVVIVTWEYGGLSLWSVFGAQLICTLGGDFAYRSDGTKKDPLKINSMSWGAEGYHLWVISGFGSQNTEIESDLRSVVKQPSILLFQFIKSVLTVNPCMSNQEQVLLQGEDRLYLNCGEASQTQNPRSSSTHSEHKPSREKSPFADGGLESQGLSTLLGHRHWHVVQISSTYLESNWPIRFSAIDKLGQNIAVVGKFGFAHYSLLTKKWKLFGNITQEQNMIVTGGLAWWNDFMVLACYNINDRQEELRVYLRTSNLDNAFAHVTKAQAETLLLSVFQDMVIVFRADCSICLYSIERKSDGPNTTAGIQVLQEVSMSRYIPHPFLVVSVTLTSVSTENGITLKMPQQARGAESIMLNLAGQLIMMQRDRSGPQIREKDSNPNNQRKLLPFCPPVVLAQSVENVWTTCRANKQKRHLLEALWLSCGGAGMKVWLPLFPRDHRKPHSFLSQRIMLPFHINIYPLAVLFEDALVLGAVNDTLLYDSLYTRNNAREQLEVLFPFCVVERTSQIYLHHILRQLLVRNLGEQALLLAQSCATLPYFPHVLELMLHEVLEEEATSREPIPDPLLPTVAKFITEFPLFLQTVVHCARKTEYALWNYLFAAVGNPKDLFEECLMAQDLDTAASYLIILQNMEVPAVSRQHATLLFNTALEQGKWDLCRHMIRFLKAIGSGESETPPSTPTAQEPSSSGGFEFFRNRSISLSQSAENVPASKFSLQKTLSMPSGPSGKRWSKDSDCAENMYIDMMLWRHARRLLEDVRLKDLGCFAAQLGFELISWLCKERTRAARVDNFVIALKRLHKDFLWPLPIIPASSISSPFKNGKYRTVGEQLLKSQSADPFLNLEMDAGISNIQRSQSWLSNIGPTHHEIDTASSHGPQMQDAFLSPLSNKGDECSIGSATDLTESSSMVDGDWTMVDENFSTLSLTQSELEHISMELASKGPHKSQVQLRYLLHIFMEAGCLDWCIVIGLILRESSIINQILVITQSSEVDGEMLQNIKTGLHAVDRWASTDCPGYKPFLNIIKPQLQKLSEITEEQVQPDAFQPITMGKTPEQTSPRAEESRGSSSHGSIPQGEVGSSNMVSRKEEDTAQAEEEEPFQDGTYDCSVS
# Outline: as §1
# UniProt Q68CQ4 = target: T4, UniProt Q68CQ4
# T4 sequence (whole entry): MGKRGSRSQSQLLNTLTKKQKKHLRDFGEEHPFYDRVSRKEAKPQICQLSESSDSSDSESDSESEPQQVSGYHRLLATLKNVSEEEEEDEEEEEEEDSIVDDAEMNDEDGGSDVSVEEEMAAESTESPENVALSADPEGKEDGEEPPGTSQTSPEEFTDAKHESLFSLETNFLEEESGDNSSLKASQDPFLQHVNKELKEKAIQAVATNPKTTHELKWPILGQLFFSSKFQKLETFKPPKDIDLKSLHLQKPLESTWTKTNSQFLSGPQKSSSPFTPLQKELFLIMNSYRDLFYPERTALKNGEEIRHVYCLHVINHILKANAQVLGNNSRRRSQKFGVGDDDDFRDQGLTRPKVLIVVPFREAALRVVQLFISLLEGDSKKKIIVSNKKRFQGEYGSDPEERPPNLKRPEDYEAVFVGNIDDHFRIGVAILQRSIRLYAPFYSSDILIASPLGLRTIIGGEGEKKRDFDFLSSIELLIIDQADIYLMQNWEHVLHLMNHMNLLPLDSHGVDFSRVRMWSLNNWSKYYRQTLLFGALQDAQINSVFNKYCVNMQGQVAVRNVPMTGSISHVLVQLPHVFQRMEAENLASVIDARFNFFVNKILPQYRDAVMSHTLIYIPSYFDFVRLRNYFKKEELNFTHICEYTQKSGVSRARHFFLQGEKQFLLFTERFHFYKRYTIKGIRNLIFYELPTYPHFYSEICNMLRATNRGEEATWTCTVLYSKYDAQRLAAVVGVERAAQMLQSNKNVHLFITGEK
# Outline: as §1
# [3] = target: T5, UniProt Q6ULP2|Q6ULP2-2|Q6ULP2-4|Q6ULP2-5|Q6ULP2-3
# T5 sequence (whole entry): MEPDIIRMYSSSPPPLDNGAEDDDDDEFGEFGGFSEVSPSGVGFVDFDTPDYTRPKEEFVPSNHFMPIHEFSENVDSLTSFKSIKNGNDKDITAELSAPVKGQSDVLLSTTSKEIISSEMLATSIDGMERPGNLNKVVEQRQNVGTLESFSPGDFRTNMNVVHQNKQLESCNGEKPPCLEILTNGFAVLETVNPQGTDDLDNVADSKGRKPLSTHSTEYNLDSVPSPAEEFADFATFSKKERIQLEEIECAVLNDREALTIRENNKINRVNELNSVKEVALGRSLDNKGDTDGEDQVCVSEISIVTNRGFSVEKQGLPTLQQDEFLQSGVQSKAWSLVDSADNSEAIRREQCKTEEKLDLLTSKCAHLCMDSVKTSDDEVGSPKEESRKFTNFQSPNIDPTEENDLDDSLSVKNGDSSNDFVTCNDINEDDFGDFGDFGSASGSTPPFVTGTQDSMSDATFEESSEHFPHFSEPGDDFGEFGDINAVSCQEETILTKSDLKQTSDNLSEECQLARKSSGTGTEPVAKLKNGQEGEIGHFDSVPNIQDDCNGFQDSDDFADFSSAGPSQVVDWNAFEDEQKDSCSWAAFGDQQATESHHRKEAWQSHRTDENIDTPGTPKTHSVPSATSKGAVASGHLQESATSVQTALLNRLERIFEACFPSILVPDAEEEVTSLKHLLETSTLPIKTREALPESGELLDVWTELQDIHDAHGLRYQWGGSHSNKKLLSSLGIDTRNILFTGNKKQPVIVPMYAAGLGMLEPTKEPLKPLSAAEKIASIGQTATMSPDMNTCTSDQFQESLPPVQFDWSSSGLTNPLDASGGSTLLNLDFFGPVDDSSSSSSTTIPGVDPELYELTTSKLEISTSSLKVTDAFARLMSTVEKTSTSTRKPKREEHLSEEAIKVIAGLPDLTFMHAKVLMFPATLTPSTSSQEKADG
# Outline: as §1
smiles,measurement,setting,value
Nc1nc2c(ncn2[C@@H]2O[C@H](COP(=O)(O)OP(=O)(O)OP(=O)(O)O)[C@@H](O)[C@H]2O)c(=O)[nH]1 [guanosine triphosphate],NP40-soluble protein abundance,ARHGAP1; concentration: 0.1mM,0.963 ± 0.015
same,NP40-soluble protein abundance,ARHGAP1; concentration: 0.5mM,0.961 ± 0.012
same,NP40-soluble protein abundance,ARHGAP1; concentration: 1mM,0.952 ± 0.011
same,NP40-soluble protein abundance,ARHGAP1; concentration: 2mM,0.93 ± 0.045
same,NP40-soluble protein abundance,ARHGAP1; concentration: 4mM,0.942 ± 0.042
same,NP40-soluble protein abundance,ARHGAP1; concentration: 6mM,0.911 ± 0.037
same,NP40-soluble protein abundance,ARHGAP1; concentration: 8mM,0.867 ± 0.06
same,NP40-soluble protein abundance,ARHGAP1; concentration: 10mM,0.908 ± 0.064
same,NP40-soluble protein abundance,[1]; concentration: 0.1mM,0.928 ± 0.042
same,NP40-soluble protein abundance,[1]; concentration: 0.5mM,1.23 ± 0.055
same,NP40-soluble protein abundance,[1]; concentration: 1mM,1.27 ± 0.028
same,NP40-soluble protein abundance,[1]; concentration: 2mM,1.15 ± 0.052
same,NP40-soluble protein abundance,[1]; concentration: 4mM,0.94 ± 0.034
same,NP40-soluble protein abundance,[1]; concentration: 6mM,1.09 ± 0.042
same,NP40-soluble protein abundance,[1]; concentration: 8mM,1.2 ± 0.053
same,NP40-soluble protein abundance,[1]; concentration: 10mM,1.08 ± 0.035
same,NP40-soluble protein abundance,[2]; concentration: 0.1mM,1.09 ± 0.11
same,NP40-soluble protein abundance,[2]; concentration: 0.5mM,1.13 ± 0.091
same,NP40-soluble protein abundance,[2]; concentration: 1mM,1.02 ± 0.04
same,NP40-soluble protein abundance,[2]; concentration: 2mM,1.07 ± 0.077
same,NP40-soluble protein abundance,[2]; concentration: 4mM,1.12 ± 0.18
same,NP40-soluble protein abundance,[2]; concentration: 6mM,0.946 ± 0.025
same,NP40-soluble protein abundance,[2]; concentration: 8mM,0.92397 ± 0.00016
same,NP40-soluble protein abundance,[2]; concentration: 10mM,0.963 ± 0.19
same,NP40-soluble protein abundance,UniProt Q68CQ4; concentration: 0.1mM,1.02 ± 0.068
same,NP40-soluble protein abundance,UniProt Q68CQ4; concentration: 0.5mM,1.02 ± 0.051
same,NP40-soluble protein abundance,UniProt Q68CQ4; concentration: 1mM,1.01 ± 0.048
same,NP40-soluble protein abundance,UniProt Q68CQ4; concentration: 2mM,0.992 ± 0.04
same,NP40-soluble protein abundance,UniProt Q68CQ4; concentration: 4mM,0.999 ± 0.026
same,NP40-soluble protein abundance,UniProt Q68CQ4; concentration: 6mM,0.994 ± 0.042
same,NP40-soluble protein abundance,UniProt Q68CQ4; concentration: 8mM,1.02 ± 0.046
same,NP40-soluble protein abundance,UniProt Q68CQ4; concentration: 10mM,1.03 ± 0.048
same,NP40-soluble protein abundance,[3]; concentration: 0.1mM,1.01 ± 0.098
same,NP40-soluble protein abundance,[3]; concentration: 0.5mM,1.02 ± 0.066
same,NP40-soluble protein abundance,[3]; concentration: 1mM,0.979 ± 0.064
same,NP40-soluble protein abundance,[3]; concentration: 2mM,1 ± 0.044
same,NP40-soluble protein abundance,[3]; concentration: 4mM,1.06 ± 0.041
same,NP40-soluble protein abundance,[3]; concentration: 6mM,1 ± 0.023
same,NP40-soluble protein abundance,[3]; concentration: 8mM,1.03 ± 0.033
same,NP40-soluble protein abundance,[3]; concentration: 10mM,1.02 ± 0.042
